# ALDH1A1 block = ALDH1A1 (human) enzyme inhibition; P00352; Purified ALDH1A1, NADH fluorescence, propionaldehyde substrate; Potency, µM (series often up to 75.3 µM), without a hit: at the top dose activity, negative = inhibition, usual class: inhibitors; hit rate 7.3% among 220,000; AID 1030; active = well fitted inhibition curve with a large enough effect, not every such curve was filed as active; inconclusive = small, poorly fitted or top-dose-only effect, or another doubt; inactive = no such curve, though single readings can be large or run the other way;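 also: potency is read from the fitted curve at half-maximal effect; plate controls were no enzyme wells and a reference inhibitor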
# IMPase Li cell = membrane-permeable IMPase blocker, potentiated with lithium; Potency, µM (titrated, usually from 59.4 µM), for the others: top-dose activity, negative = IMPase inhibition, hits mostly inhibitors; hit rate 0.35% among 210,000; CHO-M1 cells, IP1 TR-FRET (IP-One), carbachol + lithium;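 also: IP1 builds up when IMPase is blocked and the TR-FRET signal falls; potency is read from the fitted curve at half-maximal effect; plate controls were basal vehicle for no effect and high inhibitor control for full effect; nearly all actives have a fitted effect of over 50% in size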
#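 Lithium-sensitised IP1 accumulation assay; M1-expressing CHO cells treated 30 min at 37C with compound. Competitive antibody detection by time-resolved FRET followed a 10 min room-temperature lysis step.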
# HPGD block = blocks human HPGD enzyme activity. P15428. purified HPGD, NADH fluorescence kinetic, PGE2 substrate. Potency, µM, inactives show top-dose activity change, negative = inhibition, most hits filed as inhibitors. hit rate 4.3% among 150,000. AID 894; active = well fitted inhibition curve with a large enough effect, not every such curve was filed as active; inconclusive = small, poorly fitted or top-dose-only effect, or another doubt; inactive = no such curve, though single readings can be large or run the other way; also: potency is read from the fitted curve at half-maximal effect
# Target sequence (P15428 whole entry, looked up): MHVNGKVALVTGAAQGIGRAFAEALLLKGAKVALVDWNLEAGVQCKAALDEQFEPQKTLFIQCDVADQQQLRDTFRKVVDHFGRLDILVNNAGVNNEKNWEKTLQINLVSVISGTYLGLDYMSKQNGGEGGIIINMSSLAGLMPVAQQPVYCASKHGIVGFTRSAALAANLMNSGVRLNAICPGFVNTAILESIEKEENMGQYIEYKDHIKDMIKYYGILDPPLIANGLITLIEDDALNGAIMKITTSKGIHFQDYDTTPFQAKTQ
#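 NADH formation kinetics: reaction with 30 uM PGE2 and 1 mM NAD+ (final), 20 nM enzyme, Tris-HCl pH 8 with Tween 20, after 15 min compound preincubation at room temperature. Fluorescence change, last versus first of five reads.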
# NPSR antagonist = blocks cAMP signaling of the human neuropeptide S receptor; Q6W5P4; CHO-NPSR cells, cAMP TR-FRET, antagonist mode; Potency, µM (doses to about 38.3 µM), for the others: top-dose activity change, negative = inhibition, most hits filed as inhibitors; hit rate 1% among 220,000; AID 1461; also: potency is read from the fitted curve at half-maximal effect; nearly all actives have a fitted effect of over 50% in size
# Target sequence (Q6W5P4 whole entry, looked up): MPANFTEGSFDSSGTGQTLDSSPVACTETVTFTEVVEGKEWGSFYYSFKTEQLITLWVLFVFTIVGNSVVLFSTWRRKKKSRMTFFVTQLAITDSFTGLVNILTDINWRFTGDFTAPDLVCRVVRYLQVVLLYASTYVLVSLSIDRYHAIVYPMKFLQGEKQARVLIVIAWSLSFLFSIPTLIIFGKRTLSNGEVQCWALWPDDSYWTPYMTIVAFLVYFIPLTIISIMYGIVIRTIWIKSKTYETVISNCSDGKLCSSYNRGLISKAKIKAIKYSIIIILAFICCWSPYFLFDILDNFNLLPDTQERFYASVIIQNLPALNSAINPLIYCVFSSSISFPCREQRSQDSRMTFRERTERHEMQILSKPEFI
# IMPase inh = membrane-permeable compound that blocks inositol monophosphatase; P97697; CHO-M1 cells, IP1 accumulation, HTRF TR-FRET ratio; inhibition (IP1 accumulation), % at 46.1 µM; 120,000 tested, under 10 active; active = well fitted curve in the direction sought with a large enough effect in the signal ratio, not every such curve was filed as active; inconclusive = small, poorly fitted or top-dose-only effect, or a change in a side signal; inactive = no such curve, though single readings can be large or run the other way; the % refers to the signal ratio;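 also: cells stimulated with carbachol in lithium chloride buffer; plate controls were DMSO basal wells for no effect and reference inhibitor wells for full effect; higher means more IMPase inhibition seen as more IP1 and lower FRET ratio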
#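 In this qHTS, compounds (final up to 46 uM) act on CHO-M1 cells that are then activated through the M1 receptor with carbachol, in pH 7.4 buffer containing 50 mM LiCl, for 30 min. IP1 accumulation is quantified by the IP-One immunoassay.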
# ALOX12 inhib = inhibitors of human 12-lipoxygenase (ALOX12); P18054; purified 12-hLO, xylenol orange hydroperoxide absorbance; Potency, µM (top dose mostly 57.1 µM), without a hit: at the top dose activity change, negative = inhibition, most hits filed as inhibitors; hit rate 0.12% among 150,000; also: potency is read from the fitted curve at half-maximal effect; nearly all actives have a fitted effect of over 55% in size
#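 Hydroperoxide output read as Fe(III)-xylenol orange absorbance, 573-to-405 nm ratio, after 30 min reaction with 40 uM arachidonic acid. Enzyme: 150 nM purified human 12hLO, 15 min compound preincubation; 25 mM Hepes pH 7.0, room temperature.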
# * hit, by the source's call; u = inconclusive; x = not tested or not shown; ! = a repeat was not active; [ ] = dose if it differs, or a comment. Most compounds without a hit are left out; they make up all but 8.9% or so of the library. Unless noted, calls follow the shape of the dose curve; as a rule, active = well fitted curve in the direction sought with a large enough effect; inconclusive = small, poorly fitted or top-dose-only effect, or another doubt; inactive = no such curve, though single readings can be large; an effect the other way counts as inactive or inconclusive. Unless noted, % is scaled to controls: 0 for no effect and ±100 for the full control effect.
SMILES,ALDH1A1 block,IMPase Li cell,HPGD block,NPSR antagonist,IMPase inh,ALOX12 inhib
Cn1cccc1/C=C1\C(=O)NC(=O)N(CCC2=CCCCC2)C1=O,u,5%,-13%,19%,-10,-8%
CCC(=Nc1ccc(OC)cc1OC)c1c(O)n(C)c(=O)n(C)c1=O,u,15%[38.3 µM],35µM*,-9%[46.1 µM],6,-1%
CN(CCc1ccc(Cl)c(Cl)c1)[C@@H]1CCCC[C@@H]1N1CCCC1,3.5µM*,-28%,x,x,x,x
CCC(=NCc1cccnc1)c1c(O)n(Cc2ccccc2)c(=O)[nH]c1=O,u,9%[38.3 µM],16µM*,-11%[46.1 µM],8,-7%
O=C(c1ccc(CS(=O)(=O)c2ccccc2)o1)N1CCC2(CC1)OCCO2,22µM*,10%[38.3 µM],-6%,27%[46.1 µM],9,3%
O=C(c1ccc(Cl)cc1)C1CCCN(C2CCSCC2)C1 (stereo unspecified),5%,26%,x,-11%,x,x
CCN(CC)C(=O)N[C@@H]1C[C@H]2c3cccc4[nH]cc(c34)C[C@@H]2N(C)C1,13%[20.9 µM],1%,-6%,x,-5[20.6 µM],1%[25.6 µM]
CCC(=NCc1ccc2c(c1)OCO2)c1c(O)n(C)c(=O)n(C)c1=O,-1%,x,x,-12%[46.1 µM],15,-17%
O=C(CN1CCCCC1)NCC(=O)Nc1ccc(Br)cc1C(=O)c1ccccc1,10%,-28%[38.3 µM],28µM*,1%[46.1 µM],-1,0%
CCOC(=O)C(O)(c1ccc(NC(=S)NC(=O)c2ccc(Cl)cc2Cl)cc1)C(F)(F)F (stereo unspecified),8.9µM*,10%,-21%,-49%,x,-23%
CN(C)c1ccc(/C=C2\C(=O)NC(=O)N(CCc3ccc(F)cc3)C2=O)cc1,x,x,x,11%,x,x
O=c1[nH]c(=O)n(Cc2ccco2)c(O)c1/C=N/N1CCCCC1,u,7%,-19%,-11%[46.1 µM],-2,-1%
O=[N+]([O-])c1ccc(O[C@@H]2O[C@H](CO)[C@@H](O)[C@H](O)[C@H]2F)c([N+](=O)[O-])c1,u,-3%,-11%,-2%[46.1 µM],x,x
Cn1ccc(NC(=O)CCl)n1,20µM*,3%,x,33%,x,x
N#CC(C#N)=NNc1ccc(-n2ccc(C(F)(F)F)n2)cc1,x,x,x,2.5µM*,x,x
COc1ccc(CN2CCCC(C(=O)c3sccc3C)C2)cc1O (stereo unspecified),5%,14%,x,5%,x,x
CC(=O)/C=C/c1ccccc1,2%,4%,-9%,x,x,-3%
COC(=O)C1=Nc2ccccc2/C1=C\c1c(O)n(-c2ccc(Br)cc2)c(=O)[nH]c1=O,4%,-2%,18µM*,-26%,x,u
Clc1ccc(OCC#CCN2CCOCC2)cc1,u,3%,x,9%,x,x
COc1ccccc1N1C(=O)NC(=O)/C(=C/c2ccc3c4c(cccc24)CC3)C1=O,u,x,x,10µM*,-8,-25%
COc1ccc(CN2CCN(Cc3ccccc3)CC2)c(OC)c1,2%,-3%[38.3 µM],-12%,-7%[46.1 µM],6,2%
CC[C@@]1(O)C(=O)OCc2c1cc1n(c2=O)Cc2cc3c(O)cccc3nc2-1,u,8.9µM*,x,x,x,x
C1=C(c2ccccc2)CCNC1,x,x,x,5%,x,x
CC(N)Cc1c[nH]c2cc3c(cc12)OCCO3 (stereo unspecified),u,24%[38.3 µM],-26%,u,-1,3%
NC1=NC([S][Hg][c]2ccc(N)cc2)c2ncn([C@@H]3O[C@H](CO)[C@@H](O)[C@@H]3O)c2N1 (stereo partly specified),0.1µM*,17%,0.05µM*,x,x,x
SMILES,ALDH1A1 block,IMPase Li cell,HPGD block,NPSR antagonist,IMPase inh,ALOX12 inhib
O=C/C=C/c1ccccc1,13µM*!,6%,-9%,x,x,0%[0.00818 µM]
C(#CCN1CCCC1)CN1CCCC1,3%[20.9 µM],6%,-4%,x,11[20.6 µM],0%[25.6 µM]
O=C(O)c1cc[c]([Hg][Cl])cc1,5.5µM*,7%,0.28µM*,-1%[46.1 µM],1,u
CC(C)CN1CC2(CCN(C(=O)Oc3ccccc3)CC2)C1,0%,2%,-2%,x,x,-2%
CC(C)[C@@]1(NC(=O)[C@@H]2C[C@@H]3c4cccc5[nH]cc(c45)C[C@H]3N(C)C2)O[C@@]2(O)C3CCCN3C(=O)[C@H](Cc3ccccc3)N2C1=O (stereo partly specified),-10%,1%,-22%,u,x,x
CN1CCN(c2ccc([N+](=O)[O-])cc2Cl)CC1,-5%,7%,x,5%,x,x
Cc1ccccc1OCCCn1cc(C(=O)C(=O)N2CCOCC2)c2ccccc21,-6%,-18%,x,-21%,x,x
Cc1ccc(S(=O)(=O)Nc2cc(C(=O)N3CCC4(CC3)OCCO4)ccc2N2CCCCC2)cc1,4µM*,37%[38.3 µM],-25%,u,8,-5%
O=C1NS(=O)c2cc([N+](=O)[O-])cc([N+](=O)[O-])c21 (stereo unspecified),22µM*,0%,x,10%,x,x
O=C1NC(=O)N(Cc2ccccc2)C(=O)/C1=C/c1cnn(-c2ccccc2)c1,10µM*,5%,x,-1%,x,x
CCOc1cc(/C=C2/C(=O)NC(=O)N(c3ccc(CC)cc3)C2=O)ccc1OC(=O)c1cccs1,u,1%[38.3 µM],u,-29%[46.1 µM],6,-8%
CCN1CCN(S(=O)(=O)c2cnc(Cl)c(Br)c2)CC1,1.3µM*,13%,6%,4%,-1,4%
CN(C)c1ccc(/C=C/c2cc[n+](C)c3ccccc23)cc1,4%,132%,x,6.3µM*,x,x
O=[N+]([O-])c1ccc(N2CCNCC2)cc1N1CCCCCC1,4.5µM*,30%,x,-17%,x,x
COC(=O)[C@@]1(Cc2ccc(F)cc2)[C@H]2c3cc(C(=O)N(C)C)[nH]c3C[C@H]2CN1C(=O)c1ccccc1,-5%,7%,-4%,-33%,x,4%
Fc1ccccc1CCNCc1ccccc1,7%,-2%,-1%,12%,x,0%
O=[N+]([O-])c1cc([N+](=O)[O-])c2ccccc2c1,-6%,9%,-10%,x,x,-3%
CCOC(=O)c1c(-n2c(C)cc(C=C3C(=O)NC(=S)NC3=O)c2C)sc2c1CCCC2,7.9µM*,13%,3.5µM*,4µM*,14,u
Cc1cccc(N2C(=O)NC(=O)/C(=C\c3cnc(-c4ccccc4)nc3)C2=O)c1,11µM*,6%,25µM*,-48%,7,-11%
Nc1ccc(C2(c3ccc(N)cc3)CCCCC2)cc1,14µM*,7%,x,-3%,x,x
Cc1cc(C)cc(N2C(=O)/C(=C\c3ccc(N4CCN(C)CC4)o3)C(=O)NC2=S)c1,x,x,x,-17%,x,x
CN(C)CS/C(N)=N/[C@H](O)C(Cl)(Cl)Cl,3.2µM*,-4%,-10%,x,x,-7%[11.4 µM]

# Screens: PubChem, National Center for Advancing Translational Sciences (NCATS)
